Mtb FBA inh: Mtb fructose-bisphosphate aldolase inhibition; 360,000 tested, 2.3% active; inhibition, % at 1 µM; purified M. tuberculosis FBA, fluorescence read-out;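 note: 0% = vehicle and 100% = reference inhibitor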
Rv3671c inh: Rv3671c (M. tuberculosis) protease inhibition. inhibition, % at 5.96 µM. AID 2606. 320,000 tested, 0.048% active; in the data active = inhibition above about 38%;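 note: extracellular domain of Rv3671c used as enzyme; 0% = enzyme with DMSO and 100% = no enzyme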
Target sequence (P9WHR9 whole entry, looked up, the tested form may be a part): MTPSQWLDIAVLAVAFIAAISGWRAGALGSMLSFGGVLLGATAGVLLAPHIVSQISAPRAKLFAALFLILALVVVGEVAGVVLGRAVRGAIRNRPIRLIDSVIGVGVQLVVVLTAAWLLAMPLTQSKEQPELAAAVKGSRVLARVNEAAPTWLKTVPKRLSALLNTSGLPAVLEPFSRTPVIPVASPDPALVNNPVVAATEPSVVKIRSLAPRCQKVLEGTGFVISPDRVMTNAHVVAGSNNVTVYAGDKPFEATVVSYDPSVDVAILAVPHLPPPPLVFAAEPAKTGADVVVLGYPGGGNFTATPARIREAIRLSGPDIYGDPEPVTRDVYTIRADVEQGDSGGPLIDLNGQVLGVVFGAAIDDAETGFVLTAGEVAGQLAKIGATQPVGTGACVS
GDH-TPI counter-1: counter-screen for M. tuberculosis FBA inhibitors: GDH-TPI coupled enzymes; GDH-TPI coupled enzyme counterscreen, NADH absorbance; inhibition, % at 4.8 µM; 360,000 tested, 1.2% active; AID 588335; in the data active = inhibition above about 30%;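 note: 0% = DMSO wells and 100% = wells lacking the enzyme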
RecA splice inh: blocks M. tuberculosis RecA intein splicing; 290,000 tested, 0.75% active; inhibition, % (concentration not given with the values); P9WHJ3; AID 2221; cell-free RecA intein splicing, fluorescence; in the data active = inhibition above about 30%; inconclusive = no clear call, values can overlap the other calls;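 note: 0% = vehicle wells and 100% = reference inhibitor control wells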
Mtb betalactam: beta-lactam sensitization of Mtb H37Rv; M. tuberculosis H37Rv growth with meropenem, percent inhibition; inhibition, % at 25 µM; 330,000 tested, 0.27% active; call rule not given here;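 note: growth measured after seven days incubation then overnight dye step; 0% = bacteria only wells and 100% = bacteria with antibiotic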
Mtb UGM inh: inhibitors of M. tuberculosis UDP-galactopyranose mutase | P9WIQ1 | purified UGM, fluorescence polarization probe displacement | inhibition, % at 10 µM | 320,000 tested, 0.06% active; in the data active = inhibition above about 10%, passing the limit was not always enough; inconclusive = no clear call, values can overlap the other calls
Mtb FBA inh conf: confirmation of M. tuberculosis fructose-bisphosphate aldolase inhibitors | shares compounds with Mtb FBA inh | purified M. tuberculosis FBA, fluorescence read-out | inhibition, % at 1 µM | 5,600 tested, 78% active | AID 651616;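 note: 0% = vehicle wells and 100% = reference inhibitor wells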
GDH-TPI counter-2: inhibits GDH-TPI coupling enzymes, flagging Mtb FBA hits | shares compounds with Mtb FBA inh | GDH-TPI coupled enzyme counterscreen, fluorescence | inhibition, % at 1 µM | 5,600 tested, 81% active; in the data active = inhibition above about 10%
GDH-TPI DR: GDH-TPI dose response counter-screen for Mtb FBA; shares compounds with Mtb FBA inh; GDH-TPI coupled enzyme assay, fluorescence, artifact counterscreen; 170 tested, 79% active; IC50, µM; call rule not given here
* hit, by the source's call; ? = inconclusive; · = no result shown; + = active, no number. A selection: hits, their analogues and other compounds. The true share with any hit is near 4%. Cut-off read from the data, not from the text of the source, unless noted: active = inhibition above about 27%; inactive = the rest.

SMILES	Mtb FBA inh	Rv3671c inh	GDH-TPI counter-1	RecA splice inh	Mtb betalactam	Mtb UGM inh	Mtb FBA inh conf	GDH-TPI counter-2	others
CCCCN(C)CCNC(=O)c1cc2c(-c3ccccc3F)nn(C)c2s1	45.9*	5.8	5.9	-2.0	6.5	1.7	37.5*	32.5*
O=c1c(-c2ccccc2)coc2c(CN3CCCCC3)c(O)ccc12	105.8*	-0.2	36.4*	-3.2	-2.9	0.4	89.6*	87.7*
CCN(CC)c1nc2c(s1)C(=O)NCCC2	-2.7	-11.8	3.7	-1.8	-4.5	-0.1	·	·
CC(=O)N(C)c1ccc(NC(=S)NCC(C)C)cc1	1.4	4.5	1.2	0.9	-0.4	-0.4	·	·
CC1(C)C=Cc2cc3ccc(=O)oc3cc2O1	48.2*	0.9	4.9	-8.7	-7.2	2.6	25.2	7.7	GDH-TPI DR=5.66*
CCOC(=O)C1=C(c2ccccc2)OC(N)=C(C#N)C1c1ccncc1 (centres undefined)	43.4*	0.7	5.6	-1.5	0.8	-2.7	66.7*	65.7*
COc1cccc(CNn2c(-c3cccc(C)c3)nc3ccccc3c2=O)c1O	-2.3	8.8	-7.8	-3.9	12.7	-0.2	·	·
CCOC(=O)C1CCCN(C(=O)c2ccc3nc(-c4ccccc4)c(-c4ccccc4)nc3c2)C1 (centres undefined)	36.2*	-2.4	29.3	11.8	7.8	1.8	4.3	5.6
COc1ccc(-c2cc3nc(-c4ccccc4)cc(N4CCN(C(=O)c5ccoc5)CC4)n3n2)cc1	55.6*	·	12.4	·	·	·	47.8*	36.1*
COc1ccc(C)cc1NC(=O)ON=C1CCCCC1	-0.3	·	·	·	·	·	·	·
Cc1ccc(-c2csc3nc4ccc(C(=O)NCCO)cc4c(=O)n23)cc1	30.8*	-1.3	5.1	-49.7	7.2	-2.9	+	+
CCN1CCN(C(=S)Nc2cc(C(=O)OC)ccc2C(=O)OC)CC1	31.4*	-14.7	15.2	-1.1	4.0	5.3	134.5*	115.4*
CN1C(=O)CCS(=O)(=O)C1c1ccc(Cl)c(Cl)c1 (centres undefined)	-1.6	·	6.2	·	·	·	·	·
O=C(CCC(=O)OCc1ccc([N+](=O)[O-])cc1Cl)Nc1ccccc1	0.2	-0.3	6.2	-2.7	1.0	-0.2	·	·
O=C(CSc1cccs1)Nc1ccc(Cl)cc1	0.3	8.8	0.4	1.5	1.6	0.9	·	·
CCCC1Cc2nc(N3CCCCC3)c(C#N)cc2CO1 (centres undefined)	15.0	-4.7	-1.4	4.8	-3.8	-0.3	·	·
Cc1ccc2c(c1)[nH]c1c(=O)n(CCCN3CCOCC3)cnc12	12.7	-4.1	1.7	0.5	-16.2	-0.3	·	·
Nc1nc(N2CCN(C(=O)c3ccco3)CC2)nc2ccccc12	45.3*	-5.3	-3.4	-2.4	-4.9	3.5	7.3	-4.3
NC(N)=N/N=C/c1ccc(N(c2ccccc2)c2ccccc2)cc1	104.5*	18.4	8.1	-122.3	99.5	-0.2	70.9*	48.7*
CCOc1c2ccc(C(=O)NCc3ccc(OC)cc3)cc2nn1CCOC	60.1*	2.4	4.0	0.0	-3.7	-1.4	98.7*	72.1*
CCOC(=O)COc1ccc(-c2nnc(-c3ccccc3)o2)cc1	58.9*	-1.6	7.0	-0.2	99.8	2.9	41.5*	34.7*
Cc1cc(-c2ccccc2)c2nncn2n1	45.1*	-4.5	-3.2	-2.8	-4.5	0.4	+	+
CC(C)C[C@@H](CNCC(=O)[C@H](Cc1ccccc1)NC(=O)c1[nH]cnc1C(=O)N[C@H](CN)CC(C)C)NC(=O)c1nc[nH]c1C(=O)N[C@@H](CC(=O)O)C(=O)O	1.1	·	9.9	·	·	·	·	·
N#Cc1cc(Cl)c(NCC2CCCO2)cc1C#N (centres undefined)	37.6*	5.3	21.4	·	6.9	3.8	76.6*	65.4*
Cc1cnc(CNC(=O)c2csc([C@@H]3C[C@H](O)[C@@H](CO)O3)n2)cn1	-3.5	·	3.5	·	·	·	·	·
SMILES	Mtb FBA inh	Rv3671c inh	GDH-TPI counter-1	RecA splice inh	Mtb betalactam	Mtb UGM inh	Mtb FBA inh conf	GDH-TPI counter-2	others
CN(C)CCn1c(SCc2ccccc2C#N)nc2c(sc3ccccc32)c1=O	50.4*	-4.0	-1.3	-0.5	8.8	-0.3	74.6*	59.2*
CC1=C(C#N)C(c2cccnc2)C2=C(CCCC2=O)N1 (centres undefined)	33.9*	-1.8	4.0	·	-4.1	-0.6	127.5*	99.5*
CCOC(=O)N1CCN(C(=O)c2ccc(CS(=O)c3cccc(C)c3)o2)CC1 (centres undefined)	-0.4	·	6.2	·	·	·	·	·
Cc1ccc(-c2cnc(-c3ccccc3C(=O)O)o2)cc1	70.4*	-10.4	0.0	2.4	-10.0	3.0	10.7	-2.6	GDH-TPI DR=1.63*
CCC(C)Sc1ccc(-c2nc3ccccn3c2NCc2ccccc2)cc1OC (centres undefined)	40.8*	-1.8	3.6	·	95.2	0.3	115.5*	89.8*
CC(=O)N(CCc1ccccc1C)Cc1cc2cc3c(cc2[nH]c1=O)OCO3	38.9*	-0.4	11.0	-1.7	6.2	-3.7	187.1*	170.0*
CCc1ccc2nc(N=C(N)N)nc(C)c2c1	40.0*	8.0	6.2	4.1	-5.5	-0.7	177.3*	133.0*
C[C@H](CO)N1C[C@H](C)[C@H](CN(C)C(=O)C2CC2)OCc2cnnn2CCCC1=O	1.7	·	-4.3	·	·	·	·	·
CC(C)(C)NC(=O)CSc1nc2cccnc2n1C1CCCCC1	-0.8	-7.0	-6.6	2.8	-16.6	0.9	·	·
CN(C)c1nc(NCc2ccccc2)nc(Oc2ccc(=O)[nH]n2)n1	-2.0	2.0	-10.7	-0.8	-2.4	-4.3	·	·
COc1ccc(N/C=C(\C#N)S(=O)(=O)c2ccc(Cl)cc2)c(OC)c1	-1.6	3.2	6.6	4.5	-1.8	-1.2	·	·
CC(C)(C)c1csc(NC(=O)c2ccccc2O)n1	37.2*	-9.0	23.3	1.5	2.9	-0.1	42.7*	36.3*
C[C@H](CO)N1C[C@H](C)[C@@H](CN(C)S(=O)(=O)c2cccc(C#N)c2)OCc2cn(nn2)CCCC1=O	2.1	·	-2.4	·	·	·	·	·
COc1cccc(NC(=O)CN(C)C(=O)c2oc3c(ccc4ccccc43)c2C)c1	1.0	-18.6	-14.3	1.7	-8.6	·	·	·
CN1CCc2c(sc3nc(SCC(N)=O)n(-c4ccccc4)c(=O)c23)C1	4.1	-0.3	15.7	3.1	9.5	0.7	·	·
CCN(CC)c1ccc2ccc(=O)oc2c1	53.0*	-1.8	6.3	-348.4	3.3	-0.1	74.2*	66.7*
COc1ccc2oc(C(=O)NN3C(C)CCCC3C)c(C)c2c1 (centres undefined)	0.8	6.4	-2.5	-0.7	-16.3	-2.3	·	·
CN1CCSc2ccc(C(=O)NCc3ccccc3)cc21	95.8*	3.6	17.9	-6.4	-1.2	2.7	+	167.0*
O=C(C(=O)N1CCCC1)c1c(-c2ccccc2)[nH]c2ccccc12	-0.4	4.0	5.9	0.7	-6.6	1.2	·	·
